Several values for one entry are separate records, joined by “and”; a condition that tells them apart may be missing. Equal values may be shown once. Activity calls are given as the source filed them. Unless noted, the call rests on the fitted dose curve.
What was measured:
[1] = molecular target: Glucocorticoid receptor (Homo sapiens) (UniProt P04150); assay: GR-GFP Redistribution (AID 450;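 active means compounds whose dose series gives a full or clear partial fitted curve of increased nuclear translocation; inconclusive means weak partial curve or effect only at the top dose; inactive means no dose-dependent translocation response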; further: potency means the concentration at half of the fitted maximal effect); details: U2OS GR-GFP nuclear translocation, laser cytometry, 2 h
Chain of Glucocorticoid receptor (Homo sapiens) (P04150 whole entry, looked up, the tested form may be a part): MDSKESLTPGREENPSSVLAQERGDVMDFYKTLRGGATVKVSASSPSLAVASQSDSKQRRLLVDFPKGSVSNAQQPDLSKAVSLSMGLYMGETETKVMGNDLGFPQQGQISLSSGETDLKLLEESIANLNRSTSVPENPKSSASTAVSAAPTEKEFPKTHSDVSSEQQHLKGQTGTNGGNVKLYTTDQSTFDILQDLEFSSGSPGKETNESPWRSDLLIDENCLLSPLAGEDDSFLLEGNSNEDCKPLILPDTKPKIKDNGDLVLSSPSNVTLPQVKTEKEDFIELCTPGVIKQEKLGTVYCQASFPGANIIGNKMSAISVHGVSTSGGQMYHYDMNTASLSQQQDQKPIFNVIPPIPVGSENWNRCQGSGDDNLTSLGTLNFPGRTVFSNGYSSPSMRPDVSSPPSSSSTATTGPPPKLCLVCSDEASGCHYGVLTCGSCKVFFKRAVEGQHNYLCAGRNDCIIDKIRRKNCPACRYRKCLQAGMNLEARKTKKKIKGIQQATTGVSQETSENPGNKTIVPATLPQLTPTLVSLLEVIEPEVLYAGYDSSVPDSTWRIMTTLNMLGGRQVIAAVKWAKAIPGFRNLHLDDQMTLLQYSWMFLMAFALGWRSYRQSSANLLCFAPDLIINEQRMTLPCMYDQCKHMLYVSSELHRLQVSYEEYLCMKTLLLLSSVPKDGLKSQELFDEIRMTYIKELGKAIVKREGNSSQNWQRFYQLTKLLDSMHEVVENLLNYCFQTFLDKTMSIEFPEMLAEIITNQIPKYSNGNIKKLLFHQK

[2] = molecular target: Glucocorticoid receptor (Homo sapiens) (UniProt P04150); assay: GR-EFC Redistribution (AID 451); details: CHO-K1 GR-EFC translocation, beta-gal luminescence, 2 h; further: potency means the concentration at half of the fitted maximal effect
Method in brief: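 Translocation of GR-ED fusion to nuclear EA restores b-gal, read by luminescence after 1 h room-temperature detection. Engineered CHO-K1 biosensor cells, 1,000/well, exposed 2 h at 37 C to titrations up to 46 uM final.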

[3] = molecular target: Mitogen-activated protein kinase 10 (Mus musculus) (UniProt Q61831); assay: JNK3 AlphaScreen Assay (AID 530; active means well fitted curve in either direction with a large enough effect, not every such curve was filed as active; inconclusive means small, poorly fitted or top-dose-only effect, or another doubt;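 further: kinase came from lysate of stimulated human HepG2 cells; signal reports phosphorylation of biotinylated GST-cJun 1-79 at Ser73 with 10 µM ATP; on the % scale 0 is the no-effect control and ±100 the full control effect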); details: JNK3 lysate, c-Jun phosphorylation; series mostly up to 57.1 µM
Method in brief: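 Kinase buffer: 20 mM Tris-HCl pH 7.6, 10 mM MgCl2, 1 mM DTT, 0.1 mM Na3VO4, 0.01% Tween-20; ATP 10 uM. Substrate biotin-GST-cJun(1-79), enzyme from activated HepG2 lysates. Detection by Ser73 phospho-antibody AlphaScreen.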

[4] = qHTS profiling for inhibitors of Plasmodium falciparum proliferation (AID 504749; active means well fitted curve in the direction sought with a large enough effect; inconclusive means small, poorly fitted or top-dose-only effect, or another doubt; inactive means no such curve, though single readings can be large; an effect the other way counts as inactive or inconclusive;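 further: 0% = DMSO vehicle and full inhibition = artemisinin control; nearly all actives have a fitted effect of over 60% in size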); details: P. falciparum in erythrocytes, SYBR Green DNA, 72 h
Method in brief: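 In a 72 h erythrocytic culture (37 C, humidified, 5% CO2) at 2.5% hematocrit and 0.3% starting parasitemia, compounds were tested; SYBR Green I in detergent lysis buffer stained parasite DNA overnight.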

[5] = molecular target: Estrogen receptor (Homo sapiens) (UniProt P03372); assay: qHTS assay for small molecule antagonists of estrogen receptor alpha signaling (AID 588513; active means well fitted curve in the direction sought with a large enough effect in the signal ratio, with a control signal flat, not every such curve was filed as active; inconclusive means small, poorly fitted or top-dose-only effect, or effect the other way, or a change in a side signal; inactive means no such curve, though single readings can be large or run the other way; the % refers to the signal ratio; further: potency means the concentration at half of the fitted maximal effect); details: ER-alpha-UAS-bla HEK293, beta-lactamase ratio, antagonist mode; series mostly up to 76.9 µM
Chain of Estrogen receptor (Homo sapiens) (P03372 whole entry, looked up): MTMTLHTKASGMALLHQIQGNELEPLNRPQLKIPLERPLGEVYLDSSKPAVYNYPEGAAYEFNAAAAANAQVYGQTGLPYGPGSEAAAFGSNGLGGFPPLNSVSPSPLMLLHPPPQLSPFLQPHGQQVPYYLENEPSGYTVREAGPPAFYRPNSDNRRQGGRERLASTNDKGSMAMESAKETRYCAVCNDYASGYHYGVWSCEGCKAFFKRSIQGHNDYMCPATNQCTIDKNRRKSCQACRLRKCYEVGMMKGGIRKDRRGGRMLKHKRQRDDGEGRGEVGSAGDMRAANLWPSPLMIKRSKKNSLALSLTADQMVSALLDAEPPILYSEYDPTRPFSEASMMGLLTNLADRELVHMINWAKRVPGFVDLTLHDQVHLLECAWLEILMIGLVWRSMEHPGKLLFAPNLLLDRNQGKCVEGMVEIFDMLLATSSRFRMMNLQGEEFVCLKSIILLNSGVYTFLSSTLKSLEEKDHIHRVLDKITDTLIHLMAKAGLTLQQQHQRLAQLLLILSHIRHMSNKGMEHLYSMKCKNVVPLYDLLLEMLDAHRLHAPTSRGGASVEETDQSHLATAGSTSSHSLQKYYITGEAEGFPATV
Method in brief: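 Beta-lactamase reporter, antagonist mode, HEK 293 GripTite cells; 0.5nM E2 stimulus, 18 h, 37 C; CCF4 dye 2 h RT; fluorescence. IC50 and efficacy from Hill fits, normalized to E2 and DMSO.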

[6] = molecular target: Peroxisome proliferator-activated receptor delta (Homo sapiens) (UniProt Q03181); assay: qHTS assay for small molecule antagonists of peroxisome proliferator-activated receptor delta signaling (AID 588535; active means well fitted inhibition curve with a large enough effect in the signal ratio, with a control signal flat, not every such curve was filed as active; inconclusive means small, poorly fitted or top-dose-only effect, or effect the other way, or a change in a side signal; inactive means no such curve, though single readings can be large or run the other way; the % refers to the signal ratio; further: potency means the concentration at half of the fitted maximal effect); details: HEK293T PPARd-UAS-bla, beta-lactamase FRET ratio, 18 h; series mostly up to 76.7 µM
Chain of Peroxisome proliferator-activated receptor delta (Homo sapiens) (Q03181 whole entry, looked up): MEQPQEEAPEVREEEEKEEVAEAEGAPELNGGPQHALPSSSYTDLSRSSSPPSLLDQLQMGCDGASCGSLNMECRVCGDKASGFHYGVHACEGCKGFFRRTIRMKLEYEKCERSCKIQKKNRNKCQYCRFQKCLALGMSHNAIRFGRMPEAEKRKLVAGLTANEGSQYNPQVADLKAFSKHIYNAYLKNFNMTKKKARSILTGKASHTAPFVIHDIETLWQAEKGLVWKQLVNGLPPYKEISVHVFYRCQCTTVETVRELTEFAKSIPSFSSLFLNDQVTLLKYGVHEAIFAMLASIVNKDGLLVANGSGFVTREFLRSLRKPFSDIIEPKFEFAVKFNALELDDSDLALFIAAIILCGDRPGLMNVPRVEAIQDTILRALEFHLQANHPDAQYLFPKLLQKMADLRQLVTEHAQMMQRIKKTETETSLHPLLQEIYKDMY
Method in brief: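 Antagonist-mode qHTS using GeneBLAzer PPAR-delta-UAS-bla HEK293T cells; compound exposure 18 hrs at 37 C over a titration. Ratiometric CCF4 fluorescence at 460/530 nm; concentration-response points fitted to the Hill equation.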

[7] = qHTS assay for small molecule agonists of the antioxidant response element (ARE) signaling pathway (AID 651741; active means well fitted activation curve with a large enough effect in the signal ratio; inconclusive means small, poorly fitted or top-dose-only effect, or effect the other way, or a change in a side signal; the % refers to the signal ratio; further: potency means the concentration at half of the fitted maximal effect; on activation: % of control where 0% means no effect); details: HepG2 ARE-bla reporter, beta-lactamase FRET ratio, 16 h; series mostly up to 96 µM
Method in brief: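 Agonist activity is measured as ARE-driven beta-lactamase expression in a stable HepG2 reporter line, using 16 h compound treatment at 37 C and a FRET substrate fluorescence readout after 2 h.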

[8] = qHTS assay for small molecule activators of the human pregnane X receptor (PXR) signaling pathway (AID 720659; call rule not given here; further: 0% is about no effect); details: DPX-2 HepG2 CYP3A4-luciferase, 24 h; series mostly up to 92.3 µM
[9] = molecular target: Estrogen receptor (Homo sapiens) (UniProt P03372); assay: qHTS assay for small molecule agonists of estrogen receptor alpha signaling (AID 588514); details: ER-alpha-UAS-bla HEK293, beta-lactamase ratio, 18 h; series mostly up to 76.8 µM;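 further: 0% = vehicle only and 100% = reference agonist; nearly all actives have a fitted effect of over 70% in size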
Method in brief: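 Fluorescence from CCF4 cleavage reports ER-alpha-driven beta-lactamase expression in HEK 293 cells treated 18 hrs at 37 C. Data normalized to 17-beta-estradiol (20 nM) and DMSO, fitted to Hill equation.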

[10] = molecular target: Peroxisome proliferator-activated receptor gamma (Homo sapiens) (UniProt P37231); assay: qHTS assay for small molecule antagonists of peroxisome proliferator-activated receptor gamma signaling (AID 588537; active means well fitted inhibition curve with a large enough effect in the signal ratio, with a control signal flat, not every such curve was filed as active; inconclusive means small, poorly fitted or top-dose-only effect, or effect the other way, or a change in a side signal; the % refers to the signal ratio;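 further: reporter cells co-stimulated with 50 nM rosiglitazone agonist during compound treatment; % of control where 0% means no effect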); details: HEK293 PPARg-UAS-bla, beta-lactamase ratio, antagonist mode; series mostly up to 76.8 µM
Chain of Peroxisome proliferator-activated receptor gamma (Homo sapiens) (P37231 whole entry, looked up): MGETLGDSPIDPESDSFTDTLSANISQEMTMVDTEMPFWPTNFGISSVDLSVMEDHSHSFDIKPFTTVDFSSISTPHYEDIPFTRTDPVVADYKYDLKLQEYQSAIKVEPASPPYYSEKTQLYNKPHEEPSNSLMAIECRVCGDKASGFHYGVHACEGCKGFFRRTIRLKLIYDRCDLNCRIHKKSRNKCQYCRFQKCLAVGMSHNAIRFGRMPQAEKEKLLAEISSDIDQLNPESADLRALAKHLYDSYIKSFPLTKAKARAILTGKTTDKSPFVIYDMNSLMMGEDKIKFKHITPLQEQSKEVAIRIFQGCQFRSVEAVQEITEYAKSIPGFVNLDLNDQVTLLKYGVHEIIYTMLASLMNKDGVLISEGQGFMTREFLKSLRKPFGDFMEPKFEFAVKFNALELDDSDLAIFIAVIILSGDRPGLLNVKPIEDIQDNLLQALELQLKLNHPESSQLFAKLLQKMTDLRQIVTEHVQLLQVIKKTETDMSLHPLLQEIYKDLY
Method in brief: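 Cell-based beta-lactamase assay; GW9662 served as the antagonist control. Stimulation used rosiglitazone, final 50 nM, 16 h, 37 C.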

[11] = molecular target: Vitamin D3 receptor (Homo sapiens) (UniProt P11473); assay: qHTS assay for small molecule agonists of vitamin D receptor signaling (AID 588543); details: HEK293T VDR-UAS-bla, beta-lactamase ratio, 16 h; series mostly up to 76.8 µM;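 further: 0% = DMSO basal and 100% = reference agonist control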
Chain of Vitamin D3 receptor (Homo sapiens) (P11473 whole entry, looked up): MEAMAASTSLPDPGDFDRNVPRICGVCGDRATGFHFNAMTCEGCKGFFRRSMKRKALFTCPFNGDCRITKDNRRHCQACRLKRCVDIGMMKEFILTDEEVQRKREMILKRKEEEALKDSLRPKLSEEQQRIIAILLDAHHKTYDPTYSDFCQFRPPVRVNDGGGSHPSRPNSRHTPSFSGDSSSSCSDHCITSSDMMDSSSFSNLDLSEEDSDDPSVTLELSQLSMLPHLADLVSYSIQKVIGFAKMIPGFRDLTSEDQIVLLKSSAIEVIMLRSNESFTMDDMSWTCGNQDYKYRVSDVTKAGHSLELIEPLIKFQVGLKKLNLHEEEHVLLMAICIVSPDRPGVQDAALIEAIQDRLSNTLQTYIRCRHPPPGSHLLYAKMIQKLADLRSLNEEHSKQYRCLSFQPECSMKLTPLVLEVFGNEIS
Method in brief: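 β-lactamase reporter, VDR-UAS-bla HEK293T, agonist mode. Cells plated 5 h at 37 °C, compound titration 16 h at 37 °C, CCF4 dye 2 h RT, ratio 460/530 nm. Hill fit → EC50, efficacy vs 50 nM 1α,25-(OH)2D3.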

[12] = molecular target: Thyroid hormone receptor beta (Homo sapiens) (UniProt P10828); assay: qHTS assay for small molecule agonists of thyroid hormone receptor beta signaling (AID 588545); details: TR-UAS-bla GripTite HEK 293, beta-lactamase ratio, agonist mode, 18 h, percent of T3 response, DMSO as zero; series mostly up to 76.7 µM;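 further: 0% = DMSO only and 100% = 10 nM T3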
Chain of Thyroid hormone receptor beta (Homo sapiens) (P10828 whole entry, looked up): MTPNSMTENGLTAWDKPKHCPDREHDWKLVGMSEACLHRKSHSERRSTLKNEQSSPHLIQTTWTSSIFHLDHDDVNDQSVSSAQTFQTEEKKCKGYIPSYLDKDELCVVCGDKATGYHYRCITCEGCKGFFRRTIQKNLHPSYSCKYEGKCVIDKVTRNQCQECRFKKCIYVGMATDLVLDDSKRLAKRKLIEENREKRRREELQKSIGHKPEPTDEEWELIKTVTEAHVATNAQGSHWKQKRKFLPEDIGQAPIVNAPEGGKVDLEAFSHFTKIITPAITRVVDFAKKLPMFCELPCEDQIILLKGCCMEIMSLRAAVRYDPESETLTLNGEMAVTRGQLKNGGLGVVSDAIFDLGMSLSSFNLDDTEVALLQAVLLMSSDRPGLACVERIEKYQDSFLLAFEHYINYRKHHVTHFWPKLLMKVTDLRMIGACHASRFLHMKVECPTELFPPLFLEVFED
Method in brief: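 Stimulation of a TR-driven beta-lactamase reporter was quantified in GripTite HEK 293 cells. Compound series ran for 18 hrs; curves were normalized to T3 and DMSO controls and fitted to yield EC50.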

[13] = qHTS assay for small molecule agonists of the antioxidant response element (ARE) signaling pathway measured by Nrf2-dependant transcriptional activity (AID 720636; active means well fitted curve in the direction sought with a large enough effect in the repeat runs; inconclusive means weak or mixed curves; inactive means no such curve, though single readings can be large; an effect the other way counts as inactive or inconclusive; further: % of control where 0% means no effect); details: ARE-luc HepG2, Nrf2 luciferase reporter, 16 h; series mostly up to 92.4 µM
Method in brief: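 ARE-luc HepG2 cells carrying an Nrf2-responsive luciferase reporter, in medium with 1% dialyzed FBS, exposed to compound for 16 hr at 37 C, 5% CO2. Luminescence read 30 min after ONE-Glo addition.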

[14] = molecular target: Bile acid receptor (Homo sapiens) (UniProt Q96RI1); assay: qHTS assay for small molecule antagonists of farnesoid X receptor signaling (AID 588526); details: HEK293T FXR-UAS-bla, beta-lactamase ratio, antagonist mode; series mostly up to 76.7 µM; further: on the % scale 0 is the no-effect control and ±100 the full control effect
Chain of Bile acid receptor (Homo sapiens) (Q96RI1 whole entry, looked up): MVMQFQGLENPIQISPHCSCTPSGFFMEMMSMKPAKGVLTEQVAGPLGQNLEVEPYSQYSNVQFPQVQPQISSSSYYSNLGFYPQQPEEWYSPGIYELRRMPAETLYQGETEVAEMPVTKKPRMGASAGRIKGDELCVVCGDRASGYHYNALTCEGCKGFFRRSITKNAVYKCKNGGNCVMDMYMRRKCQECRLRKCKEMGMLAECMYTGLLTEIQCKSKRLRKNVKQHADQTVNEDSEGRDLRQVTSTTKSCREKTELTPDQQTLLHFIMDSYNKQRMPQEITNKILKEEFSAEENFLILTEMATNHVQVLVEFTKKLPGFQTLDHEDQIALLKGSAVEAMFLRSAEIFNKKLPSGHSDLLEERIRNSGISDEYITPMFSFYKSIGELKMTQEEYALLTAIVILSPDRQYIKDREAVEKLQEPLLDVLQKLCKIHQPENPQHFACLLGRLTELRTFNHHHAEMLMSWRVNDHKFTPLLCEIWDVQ
Method in brief: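 Beta-lactamase reporter antagonist mode: HEK293T FXR-UAS-bla cells, titrated compound, CDCA stimulation, 16 h 37 C, CCF4 dye 2 h RT. Data normalized to CDCA 50 uM and DMSO; Hill-fit IC50.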

[15] = molecular target: Glucocorticoid receptor (Homo sapiens) (UniProt P04150); assay: qHTS assay for small molecule agonists of glucocorticoid receptor signaling (AID 588532; active means well fitted curve in the direction sought with a large enough effect in the signal ratio, with a control signal flat; inconclusive means small, poorly fitted or top-dose-only effect, or a change in a side signal; inactive means no such curve, though single readings can be large or run the other way; the % refers to the signal ratio;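 further: 100% = dexamethasone at 0.1 µM and 0% = DMSO only wells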); details: HeLa MMTV-bla, beta-lactamase ratio, agonist, 18 h; hits give high values; percent of dexamethasone control, DMSO zero
Method in brief: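 Agonist-mode qHTS: GRE-driven beta-lactamase in HeLa cells exposed 18 h to titrated compounds (up to 92 uM), then CCF4 ratio read after 2 h at RT; Hill-fitted EC50, efficacy relative to 0.1 uM dexamethasone.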

[16] = molecular target: Glucocorticoid receptor (Homo sapiens) (UniProt P04150); assay: qHTS assay for small molecule antagonists of glucocorticoid receptor signaling (AID 588533; active means well fitted inhibition curve with a large enough effect in the signal ratio, with a control signal flat, not every such curve was filed as active; inconclusive means small, poorly fitted or top-dose-only effect, or effect the other way, or a change in a side signal; the % refers to the signal ratio;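 further: cells stimulated with 2 nM dexamethasone as agonist; on the % scale 0 is the no-effect control and ±100 the full control effect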); details: HeLa MMTV-bla, GRE beta-lactamase ratio, antagonist mode, 18 h; series mostly up to 76.8 µM
Method in brief: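 Antagonist-mode qHTS: compound titrations added to GRE-bla HeLa cells, then dexamethasone 2 nM final; 18 h, 37 C. CCF4 FRET fluorescence normalized to dexamethasone and DMSO; IC50 from Hill fit.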

[17] = molecular target: Peroxisome proliferator-activated receptor delta (Homo sapiens) (UniProt Q03181); assay: qHTS assay for small molecule agonists of peroxisome proliferator-activated receptor delta signaling (AID 588534); details: HEK293T PPARdelta-UAS-bla, beta-lactamase ratio, 18 h; series mostly up to 76.7 µM;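 further: 0% = DMSO basal wells and 100% = positive control agonist at 10 µM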
Method in brief: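 EC50 and efficacy values derive from Hill fits of a concentration series in a beta-lactamase reporter cell assay. Exposure is 18 hrs at 37 C, with CCF4 fluorescence as the readout.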

[18] = molecular target: Retinoic acid receptor RXR-alpha (Homo sapiens) (UniProt P19793); assay: qHTS assay for small molecule agonists of retinoid X receptor alpha signaling (AID 588544); details: HEK293T RXRa-UAS-bla, beta-lactamase reporter, 18 h; series mostly up to 76.7 µM;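 further: 0% = DMSO basal wells and 100% = reference agonist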
Chain of Retinoic acid receptor RXR-alpha (Homo sapiens) (P19793 whole entry, looked up): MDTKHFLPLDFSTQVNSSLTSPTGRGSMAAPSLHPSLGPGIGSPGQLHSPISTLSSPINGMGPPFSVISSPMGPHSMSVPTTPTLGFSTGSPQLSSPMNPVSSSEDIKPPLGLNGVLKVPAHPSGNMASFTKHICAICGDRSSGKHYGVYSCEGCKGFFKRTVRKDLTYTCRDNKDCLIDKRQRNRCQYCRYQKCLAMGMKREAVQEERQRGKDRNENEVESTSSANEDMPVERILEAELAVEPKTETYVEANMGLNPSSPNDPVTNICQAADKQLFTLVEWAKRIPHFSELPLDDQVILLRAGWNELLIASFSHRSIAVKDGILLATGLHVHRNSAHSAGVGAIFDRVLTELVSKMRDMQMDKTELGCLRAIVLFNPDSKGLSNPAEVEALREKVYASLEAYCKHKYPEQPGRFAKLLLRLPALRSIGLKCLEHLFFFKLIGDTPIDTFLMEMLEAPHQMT

[19] = molecular target: Thyroid hormone receptor beta (Homo sapiens) (UniProt P10828); assay: qHTS assay for small molecule antagonists of thyroid hormone receptor beta signaling (AID 588547; active means well fitted inhibition curve with a large enough effect in the signal ratio, with a control signal flat, not every such curve was filed as active; inconclusive means small, poorly fitted or top-dose-only effect, or effect the other way, or a change in a side signal; the % refers to the signal ratio;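 further: cells stimulated with 0.4 nM T3 agonist during compound exposure; on the % scale 0 is the no-effect control and ±100 the full control effect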); details: TR-UAS-bla HEK293, beta-lactamase ratio, antagonist mode, 18 h
Method in brief: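 Inhibition of T3-driven (0.4nM final) beta-lactamase reporter activity was measured over 0.59 nM to 92 uM compound after 18 h at 37 C. The cells were GripTite HEK293 TR-UAS-bla in charcoal/dextran-stripped serum, with CCF4 ratio read-out and IC50 from Hill fits.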

[20] = qHTS assay for small molecule activators of the nuclear factor-kappa B (NF-kB) signaling pathway (AID 651749; active means well fitted activation curve with a large enough effect in the signal ratio; inconclusive means small, poorly fitted or top-dose-only effect, or a change in a side signal; the % refers to the signal ratio; further: % of control where 0% means no effect); details: NF-kB-bla ME-180 cells, beta-lactamase FRET ratio, 16 h; activation: hits give high values
Method in brief: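 FRET-based beta-lactamase detection in ME-180 cells reports NF-kB response-element-driven transcription following overnight (16 hr) compound treatment.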

[21] = at 28.7 µM (top of the series), parasite line A
[22] = at 28.7 µM (top of the series), parasite line B

C[C@@H]1O[C@H](O[C@@H]2C=C3CC[C@H]4[C@@H](CC[C@]5(C)[C@@H](c6ccc(=O)oc6)CC[C@]45O)[C@@]3(C)CC2)[C@@H](O)[C@H](O)[C@@H]1O
inactive: Potency [1] > 20.6 µM | Potency [2] > 20.6 µM | outcome [3] | activity, negative = inhibition ([4]; at 12.8 µM (top of the series), parasite line A) -2.59% | activity, negative = inhibition ([4]; at 12.8 µM (top of the series), parasite line B) -11.4%

c1cncc([C@H]2CCCCN2)c1
inactive: Potency [1] > 46 µM | Potency [2] > 46 µM | outcome [3]

CNc1ccc(C(=O)CC(O)CCC(C)C2OC(=O)CC(O)CC(=O)CC(O)CC(O)CC(O)CC(O)CC3(O)CC(O)C(C(=O)OC)C(CC(O[C@@H]4OC(C)C(O)C(N)C4O)/C=C/C=C/C=C/C=C/C=C/C=C/C=C/C2C)O3)cc1 (some centres undefined)
inactive: activity, negative = inhibition [4, 21] 6.26% | activity, negative = inhibition [4, 22] 3.77%

O=C1C(Cl)=C(Cl)C(=O)C(Cl)=C1Cl
inactive: outcome [3] | outcome [8]
active: Potency [5] 25.1 µM [inconclusive] | Potency [6] 12.6 µM | Potency [7] 26.6 µM

O=C1C=C2C=C[C@H]3C[C@@]2(O1)[C@H]1CCCCN31
inactive: Potency [1] > 20.6 µM and > 46 µM | Potency [2] > 20.6 µM and > 46 µM

C[C@@]12CC[C@H]3[C@@H](CC[C@]4(O)C[C@H](O)CC[C@@]34C=O)[C@]1(O)CC[C@@H]2C1=CC(=O)OC1
inactive: Potency [1] > 20.6 µM | Potency [2] > 20.6 µM | outcome [3]

C[N+]1=Cc2cc3c(cc2CC1)OCO3
inactive: Potency [1] > 46 µM | Potency [2] > 46 µM | outcome [3]

CC([C@H](O)c1ccccc1)N(C)C (some centres undefined)
inactive: activity, negative = inhibition [4, 21] 3.7% | activity, negative = inhibition [4, 22] -27.1%

CC(C)Nc1nc(Cl)nc(NC(C)C)n1
inactive: Potency [9] | Potency [6] | Potency [10] | outcome [11] | outcome [12] | outcome [13]

COP(N)(=O)SC (centres undefined)
inactive: Potency [5] | Potency [9] | outcome [14] | activation [15] -1.71% and 14.7% | Potency [16] | outcome [17] | Potency [6] | Potency [18] | outcome [12] | activity change % (negative = inhibition) [19] 12.1% and -8.42% | Potency [7] | activation [20] 0.304% and 1.6% | outcome [13] | outcome [8]

CNC(=O)Oc1cccc2c1OC(C)(C)O2
inactive: Potency [5] | Potency [9] | outcome [14] | activation [15] -2.85% | Potency [16] | Potency [6] | Potency [10] | outcome [11] | Potency [18] | activation [20] -0.841% | outcome [13]

CNC(=O)Oc1ccccc1OC(C)C
inactive: Potency [5] | Potency [9] | activation [15] -7.67% | Potency [16] | outcome [11] | outcome [12] | activity change % (negative = inhibition) [19] 16.1% | Potency [7] | activation [20] -2.6% | outcome [13] | outcome [8]

CC(C)N1C(=O)c2ccccc2NS1(=O)=O
inactive: Potency [5] | Potency [9] | activation [15] 4.24% | Potency [16] | outcome [17] | Potency [18] | outcome [12] | activity change % (negative = inhibition) [19] -1.01% | Potency [7] | activation [20] -0.185% | outcome [13] | outcome [8]
